Drawing on PubChem BioAssay (NCI), this text covers growth for 13 compounds.

About 83,000 compounds went through this panel and 20% of them were active in at least one assay; those are over-represented in the sample as a whole.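 Step 1: grow cells in 96-well plates. Step 2: add test compound at a single concentration. Step 3: incubate 48 h. Step 4: record percent growth.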 Unmarked numbers belong to inactive results. Activity calls are given as the source filed them. The calls were made as follows: active = growth percent below 10; inactive = the rest.

Test systems include NCI-H23 lung; NCI-H226 lung; NCI-H322M lung; HOP-62 NSCLC; NCI-H460 lung; HOP-92 NSCLC; NCI-H522 lung; A549/ATCC NSCLC; 786-0 renal; COLO 205 colon.
What all share (assay): NCI-60 one-dose screen, 48 h (100 = growth as untreated, 0 = no growth, -100 = all killed)
What all share (settings): 10 µM unless noted

As to `Ic1ccccc1I`, the growth was 98.9% with NCI-H23 lung; 90.5% in the assay with NCI-H226 lung; 126% in the assay with NCI-H322M lung; 90.3% with HOP-62 NSCLC; 104% in the assay with NCI-H460 lung; 90.2% in the assay with HOP-92 NSCLC. Further, the growth in the assay with NCI-H522 lung is 100%; with A549/ATCC NSCLC it was 98.5%; with 786-0 renal, 92%; with COLO 205 colon, 127%.

Take `CCNc1ccc(-c2nc3ccccc3n3cccc23)cc1`: the growth is 79.6% in the assay on NCI-H23 lung; 68.8% in the assay on NCI-H226 lung; 76.7% in the assay on NCI-H322M lung; 83.4% with HOP-62 NSCLC; 88.8% in the assay with NCI-H460 lung; 63.7% in the assay on HOP-92 NSCLC. In addition, the growth was 71.3% in the assay on NCI-H522 lung, 75.6% in the assay with A549/ATCC NSCLC, 86% with 786-0 renal and 95.2% in the assay on COLO 205 colon.

Regarding `CN1CCN(C(=O)[C@@]2(C)CC[C@]3(C)CC[C@]4(C)C(=CC[C@@H]5[C@@]6(C)CCC(=O)NC(C)(C)[C@@H]6CC[C@]54C)[C@@H]3C2)CC1`, the growth in the assay on NCI-H23 lung is 61.8%; in the assay on NCI-H226 lung, 68.3%; in the assay with NCI-H322M lung, 70.7%; with HOP-62 NSCLC, 62.8%; with NCI-H460 lung, 31.8%; in the assay on HOP-92 NSCLC it was 15.9%. Also, the growth in the assay on NCI-H522 lung was 74.8%; in the assay with A549/ATCC NSCLC, 51.9%; in the assay with 786-0 renal, 47.9%; in the assay with COLO 205 colon, 7.65% (active).

For `COc1ccc(/C(C)=C(/c2ccc(OCCCN(C)C)cc2)c2ccc(OC(=O)c3ccccc3)cc2)cc1`, the growth was 82.2% in the assay with NCI-H23 lung; 102% with NCI-H226 lung; 87% in the assay with NCI-H322M lung; 92.3% with HOP-62 NSCLC; 67.1% with NCI-H460 lung; 52.5% in the assay on HOP-92 NSCLC. The growth is 75.1% in the assay with NCI-H522 lung, 69.4% with A549/ATCC NSCLC, 73% with 786-0 renal and 94.4% with COLO 205 colon.

As to `FC(F)(F)Oc1cccc(-c2cnc3ccc(-c4ccncc4)nn23)c1`, the growth in the assay with NCI-H23 lung is 15.6%; in the assay on NCI-H226 lung, 33.5%; with NCI-H322M lung, 27.4%; in the assay with HOP-62 NSCLC it was 20.2%; in the assay on NCI-H460 lung, 17.6%; in the assay on HOP-92 NSCLC, 17.4%. For the same compound, the growth with NCI-H522 lung is 1.55% (active); with A549/ATCC NSCLC, 11.5%; in the assay with 786-0 renal it was 21.1%; in the assay on COLO 205 colon it was 16.1%.

In the case of `CC(C)(C)n1cc(-c2ccnc(NCCNS(=O)(=O)c3ccc(O)cc3)c2)c(-c2cccc(O)c2)n1`, the growth is 98.6% with NCI-H23 lung; 102% in the assay with NCI-H226 lung; 105% in the assay with NCI-H322M lung; 101% with HOP-62 NSCLC; 104% in the assay with NCI-H460 lung; 102% in the assay with HOP-92 NSCLC. Further, the growth was 94.8% with NCI-H522 lung, 97.3% with A549/ATCC NSCLC, 103% in the assay with 786-0 renal and 91.9% in the assay on COLO 205 colon.

For `O=C(Nc1ccccc1N1CCCC1=O)c1oc2ccc(F)cc2c1-c1cnn(-c2ccccc2)c1`, the growth was 61.9% [50 µM] with NCI-H23 lung; 39.4% [50 µM] with NCI-H226 lung; 63% [50 µM] in the assay on NCI-H322M lung; 55.1% [50 µM] with HOP-62 NSCLC; 28.1% [50 µM] in the assay on NCI-H460 lung; 29.1% [50 µM] in the assay with HOP-92 NSCLC. For the same compound, the growth with NCI-H522 lung is 12.7% [50 µM]; in the assay on A549/ATCC NSCLC, 37.5% [50 µM]; in the assay on 786-0 renal, 21.3% [50 µM]; with COLO 205 colon, 47% [50 µM].

In the case of `O=S(=O)(NCCNc1nccc(-c2c(-c3ccc(F)c(O)c3)nc3sccn23)n1)c1ccc(F)cc1`, the growth was 36.6% in the assay on NCI-H23 lung; 83.6% in the assay with NCI-H226 lung; 47.6% in the assay on NCI-H322M lung; 48.3% in the assay with HOP-62 NSCLC; 21.9% in the assay with NCI-H460 lung; 33.6% in the assay with HOP-92 NSCLC. In addition, the growth in the assay on NCI-H522 lung was 28.5%; in the assay with A549/ATCC NSCLC it was 26.9%; in the assay with 786-0 renal it was 38.1%; with COLO 205 colon, 26.2%.

Turning to `C=C1CC[C@@H]2[C@](C)(COC(C)=O)[C@H](OC(C)=O)CC[C@@]2(C)[C@@H]1CC(Nc1ccc(S(=O)(=O)NC(C)=O)cc1)C1=CCOC1=O` (stereo not given in full), the growth with NCI-H23 lung was 7.36% (active); with NCI-H226 lung, -52.3% (active); in the assay on NCI-H322M lung, 35.3%; with HOP-62 NSCLC it was 82%; in the assay on NCI-H460 lung, 5.29% (active); in the assay on HOP-92 NSCLC, 21%. The growth with NCI-H522 lung is -63.2% (active); in the assay on A549/ATCC NSCLC it was 27.9%; in the assay with 786-0 renal it was -66% (active); with COLO 205 colon it was -32.7% (active).

On to `CC1CCN(C(=S)SCC(=O)NC(=O)c2ccccc2)CC1`, for which the growth with NCI-H23 lung was 102%; in the assay with NCI-H226 lung it was 109%; in the assay on NCI-H322M lung, 105%; in the assay with HOP-62 NSCLC, 96.7%; in the assay on NCI-H460 lung it was 110%; in the assay on HOP-92 NSCLC, 107%. Moreover, the growth was 83.3% in the assay on NCI-H522 lung, 105% in the assay with A549/ATCC NSCLC, 103% in the assay on 786-0 renal and 104% in the assay on COLO 205 colon.

On to `CCOC(=O)c1c(C)nc2c(c1N)/C(=C/c1ccc(OC)cc1)C(=O)N2Cc1ccccc1`, for which the growth with NCI-H23 lung was 59.2%; with NCI-H226 lung it was 86.1%; with NCI-H322M lung it was 74.9%; in the assay on HOP-62 NSCLC, 58.1%; in the assay on NCI-H460 lung, 41.1%; with HOP-92 NSCLC it was 45%. In addition, the growth was 66.3% with NCI-H522 lung, 63.4% in the assay with A549/ATCC NSCLC, 64.4% in the assay with 786-0 renal and 73.7% with COLO 205 colon.

`CN(CCC(=O)c1ccccc1)CCC(=O)c1ccccc1`: the growth was 91.5% in the assay with NCI-H23 lung; 97.4% in the assay with NCI-H226 lung; 96.4% in the assay with NCI-H322M lung; 100% in the assay on HOP-62 NSCLC; 97.9% with NCI-H460 lung; 72.6% in the assay on HOP-92 NSCLC. For the same compound, the growth was -87.7% (active) in the assay with NCI-H522 lung, 97.7% in the assay with A549/ATCC NSCLC, 65.4% with 786-0 renal and 89.3% with COLO 205 colon.

In the case of `COc1cc(OC)c(C(=O)C(CN(C)C)CN(C)C)cc1OC`, the growth in the assay with NCI-H23 lung was 96.5%; in the assay on NCI-H226 lung, 108%; in the assay with NCI-H322M lung, 108%; with HOP-62 NSCLC, 84.7%; in the assay with NCI-H460 lung it was 109%; in the assay on HOP-92 NSCLC, 40%. The growth is -73.7% (active) with NCI-H522 lung, 109% in the assay on A549/ATCC NSCLC, 7.98% (active) in the assay on 786-0 renal and -85.4% (active) in the assay on COLO 205 colon.
